Compound activity: PubChem BioAssay, National Center for Advancing Translational Sciences (NCATS)
Tau fluor cs = counter-screen for tau fibril formation inhibitors; tau K18 P301L Alexa594 fluorescence, heparin fibrillization; Potency, µM (highest dose often 57.7 µM), without a hit: top-dose activity change, negative = decrease; 0.93% of 280,000 active; AID 1463; further: potency means the concentration at half of the fitted maximal effect; on the % scale 0 is the no-effect control and ±100 the full control effect; nearly all actives have a fitted effect of over 55% in size
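Human K18 P301L tau (15 uM unlabeled plus 0.24 uM Alexa 594-labeled, final) in 100 mM sodium acetate pH 7 was mixed with compound and 20 uM heparin and incubated 6 hr at 37 C.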
Tau ThT inhib = inhibitors of human tau fibril formation, thioflavin T binding. P10636. recombinant tau K18 P301L (four-repeat tau fragment), heparin-induced fibrillization, ThT fluorescence. Potency, µM (series often up to 57.4 µM), for the others: at the highest dose activity, negative = inhibition, actives largely listed as inhibitors. 2.1% of 270,000 active; further: potency means the concentration at half of the fitted maximal effect; on the % scale 0 is the no-effect control and ±100 the full control effect; nearly all actives have a fitted effect of over 55% in size
Target sequence (P10636 561-689 P618L limits assumed): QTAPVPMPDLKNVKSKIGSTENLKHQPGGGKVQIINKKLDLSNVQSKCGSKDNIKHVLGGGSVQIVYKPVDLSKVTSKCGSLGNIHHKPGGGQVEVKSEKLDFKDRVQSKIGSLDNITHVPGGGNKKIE
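Aggregation was driven by heparin (20 uM final) acting on recombinant tau […] bearing P301L in 100 mM sodium acetate pH 7; fibrils were detected with Thioflavin T.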
KDM4E inh = blocks human JMJD2E demethylase activity | B2RXH2 | JMJD2E catalytic domain, FDH-coupled NADH fluorescence (FDH is formaldehyde dehydrogenase) | Potency, µM (highest dose often 57.1 µM), without a hit: at the top dose activity change, negative = inhibition, hits mostly inhibitors | 1.6% of 230,000 active | AID 2147; active means well fitted inhibition curve with a large enough effect, not every such curve was filed as active; inconclusive means small, poorly fitted or top-dose-only effect, or another doubt; inactive means no such curve, though single readings can be large or run the other way;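 further: potency means the concentration at half of the fitted maximal effect; 0% = wells with enzyme and -100% = buffer wells without enzyme; nearly all actives have a fitted effect of over 50% in size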
Target sequence (B2RXH2 1-337 limits assumed): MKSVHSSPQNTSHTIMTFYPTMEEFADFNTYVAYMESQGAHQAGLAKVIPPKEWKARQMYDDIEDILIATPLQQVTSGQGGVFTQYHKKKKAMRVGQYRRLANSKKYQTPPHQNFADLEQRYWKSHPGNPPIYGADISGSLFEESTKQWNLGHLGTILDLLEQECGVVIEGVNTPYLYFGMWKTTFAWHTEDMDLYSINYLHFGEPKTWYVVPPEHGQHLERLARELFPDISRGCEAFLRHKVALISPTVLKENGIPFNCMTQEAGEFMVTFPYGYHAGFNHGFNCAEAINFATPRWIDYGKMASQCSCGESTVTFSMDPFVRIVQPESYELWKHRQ
Lamin A splicing = LMNA splicing modulation; HeLa LMNA splicing GFP/RFP minigene ratio, 48 h; Potency, µM (doses to about 46.1 µM), without a hit: at the highest dose ratio change, negative = inhibition, actives largely listed as inhibitors; 0.01% of 200,000 active; AID 1487; active means well fitted inhibition curve with a large enough effect in the signal ratio, with a control signal flat, not every such curve was filed as active; inconclusive means small, poorly fitted or top-dose-only effect, or effect the other way, or a change in a side signal; the % refers to the signal ratio; further: potency means the concentration at half of the fitted maximal effect; on the % scale 0 is the no-effect control and ±100 the full control effect
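S3 HeLa cells stably expressing lamin A-EGFP splicing minigene plus DsRed2, 600 cells/well, 48 h compound exposure at 37C. Laser-scanning cytometry; analysed as GFP (500-530 nm)/RFP (575-640 nm) total intensity ratio; 0.5% DMSO vehicle.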
CBFb-RUNX1 inh = CBF-beta/RUNX1 interaction disruption; Q01196+Q13951; AlphaScreen CBFb-His/RUNX1-biotin binding, biochemical; Potency, µM (doses to about 59.8 µM), inactives show top-dose activity, negative = inhibition, hits mostly inhibitors; 230,000 tested, under 10 active; AID 1477; further: % of control where 0% means no effect
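His-tagged CBF-beta and biotinylated RUNX1 (30 nM each) were premixed 20 min at room temperature, exposed to compound for 15 min, then given nickel-chelate and streptavidin AlphaScreen beads (50 ng each). After 90 min, AlphaScreen signal was read.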
Tau fibril FP = tau fibrillization inhibition (FP). P10636. K18 P301L tau heparin fibrillization, Alexa594 FP, 6 h. Potency, µM (doses to about 57.7 µM), inactives show at the highest dose activity, negative = inhibition, hits mostly inhibitors. 0.39% of 280,000 active. AID 1468; further: potency means the concentration at half of the fitted maximal effect; on the % scale 0 is the no-effect control and ±100 the full control effect; nearly all actives have a fitted effect of over 55% in size
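FP of Alexa 594-tau after heparin (20 uM) induction. Substrate: human K18 P301L, 15 uM unlabeled, 0.24 uM labeled. Buffer 100 mM sodium acetate pH 7. 6 hr, 37 C.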
The depositor's hits bear a star; [ ] = remark or other dose. Sampled rows, rich in hits. Any-hit rate of the full collection: about 3.2%. Unless noted, the call rests on the fitted dose curve; in most records, active means well fitted curve in the direction sought with a large enough effect; inconclusive means small, poorly fitted or top-dose-only effect, or another doubt; inactive means no such curve, though single readings can be large; an effect the other way counts as inactive or inconclusive.

What do the screens show for `Cc1[nH]n(-c2ccc([N+](=O)[O-])cc2)c(=O)c1C=NCCc1ccc(S(N)(=O)=O)cc1`?
Tau fluor cs: -5%; Tau ThT inhib: -18%; KDM4E inh: -5%; CBFb-RUNX1 inh: 8%; Tau fibril FP: -14%

Results for O=[N+]([O-])c1ccccc1-c1ccc(/C=N/n2cnnc2)o1 ?
Tau fluor cs: -6%; Tau ThT inhib: inconclusive; KDM4E inh: 6%; Lamin A splicing: inconclusive; CBFb-RUNX1 inh: -3%; Tau fibril FP: 3%

How did CC(=O)N1CCN(c2ccc(NCc3ccc(F)cc3)cc2)CC1 do in these assays?
Tau fluor cs: inconclusive; Tau ThT inhib: 25µM*; KDM4E inh: inconclusive; Lamin A splicing: 1%; CBFb-RUNX1 inh: -12%; Tau fibril FP: inconclusive

What do the screens show for `CC(C)C(=O)N1CCN(c2ccc(NC(=O)c3ccc([N+](=O)[O-])o3)cc2Cl)CC1`?
Tau fluor cs: -8%; Tau ThT inhib: inconclusive; KDM4E inh: 3%; Lamin A splicing: -24%[46 µM]; CBFb-RUNX1 inh: 1%; Tau fibril FP: 0%

How did CC1(C)CC(=O)C(CC2CCCCC2=O)C(=O)C1 (centres undefined) do in these assays?
Tau fluor cs: 10%; Tau ThT inhib: 8%; KDM4E inh: -1%; CBFb-RUNX1 inh: -1%; Tau fibril FP: 1%

Results for COc1cc(NS(=O)(=O)c2ccc3[nH]c4c(c3c2)CCCC4)cc(OC)c1OC ?
Tau fluor cs: inconclusive; Tau ThT inhib: -13%; Lamin A splicing: inconclusive; Tau fibril FP: 18%

Results for O=[N+]([O-])c1ccc(/C=N/Nc2nc(-c3ccccc3)c3cc(Br)ccc3n2)o1 ?
Tau fluor cs: -25%; Tau ThT inhib: 2.8µM*; KDM4E inh: -2%; Lamin A splicing: 13%; CBFb-RUNX1 inh: 1%; Tau fibril FP: 2%

What do the screens show for `COc1ccc(-c2nc(SCCOc3cc(C)ccc3C(C)C)n3[nH]c(=O)cc3n2)cc1`?
Tau fluor cs: inconclusive; Tau ThT inhib: inconclusive; Tau fibril FP: -3%

Results for CCN(CC)c1ccc(NC2CC(=O)N(CCc3ccc(OC)cc3)C2=O)cc1 (centres undefined) ?
Tau fluor cs: inconclusive; Tau ThT inhib: 11µM*; KDM4E inh: 13µM*; Tau fibril FP: inconclusive

How did Cc1ccc(CSc2nc3ccc(NC(=O)COc4ccccc4)cc3s2)cc1 do in these assays?
Tau fluor cs: 0%; Tau ThT inhib: -3%; Lamin A splicing: inconclusive; Tau fibril FP: -1%

Results for Cc1ccc(C(=O)NCC#N)cc1 ?
Tau fluor cs: -3%; Tau ThT inhib: -1%; KDM4E inh: 3%; Lamin A splicing: -4%[9.22 µM]; CBFb-RUNX1 inh: 8%; Tau fibril FP: -1%

How did COc1ccc(Nc2oc(COc3ccc(OC)cc3)nc2C#N)cc1 do in these assays?
Tau fluor cs: 28µM*[quencher]; Tau ThT inhib: inconclusive; KDM4E inh: -14%; Lamin A splicing: inconclusive; CBFb-RUNX1 inh: -28%; Tau fibril FP: 4%

How did Cc1ccccc1C1CC(=O)Oc2ccc(O)cc21 (centres undefined) do in these assays?
Tau fluor cs: -23%[126 µM]; Tau ThT inhib: inconclusive; CBFb-RUNX1 inh: -4%[89.1 µM]; Tau fibril FP: -11%[126 µM]

How did CCCCn1c(NC(=O)c2ccc(Br)o2)c(S(=O)(=O)c2ccccc2)c2nc3ccccc3nc21 do in these assays?
Tau fluor cs: -27%; Tau ThT inhib: 18µM*; KDM4E inh: inconclusive; Lamin A splicing: 7%; CBFb-RUNX1 inh: 2%; Tau fibril FP: inconclusive

What do the screens show for `FC(F)(F)c1ccccc1-c1ccc2ncnc(NCc3cccnc3)c2c1`?
Lamin A splicing: 12%

Results for CCN(CC)c1ccc(/C=C2/SC(=O)N(C(C)C)C2=O)o1 ?
Tau fluor cs: -18%; Tau ThT inhib: 18µM*; KDM4E inh: -15%; Lamin A splicing: inconclusive; CBFb-RUNX1 inh: 2%; Tau fibril FP: -3%

How did Oc1ccc(/C=N/Nc2nc(N3CCCCCC3)nc(N3CCCCCC3)n2)c(O)c1 do in these assays?
Tau fluor cs: 10µM*[quencher]; Tau ThT inhib: inconclusive; KDM4E inh: 4%; CBFb-RUNX1 inh: 4%; Tau fibril FP: -14%

What do the screens show for `C=CCn1c(O)c(N=NC(=O)CNC(=O)/C=C/c2ccc(OC)cc2)c2ccccc21`?
Tau fluor cs: -24%; Tau ThT inhib: 13µM*; KDM4E inh: 3%; CBFb-RUNX1 inh: -2%; Tau fibril FP: -14%

What do the screens show for `COc1cc2c(C#N)c(N3CCN(c4ccccc4OC)CC3)nc(N)c2c(N)n1`?
Tau fluor cs: 13µM*[quencher]; Tau ThT inhib: 18µM*; KDM4E inh: inconclusive; Lamin A splicing: inconclusive; CBFb-RUNX1 inh: inconclusive; Tau fibril FP: -10%

How did c1ccc(C2=NN(c3ccccc3)CC2)cc1 do in these assays?
Tau fluor cs: inconclusive; Tau ThT inhib: inconclusive; KDM4E inh: inconclusive; CBFb-RUNX1 inh: 27%; Tau fibril FP: 7%

What do the screens show for `CCC(C)NC(=O)c1cc(-c2cccc(OC)c2)on1` (centres undefined)?
Tau fluor cs: -13%; Tau ThT inhib: -12%; Tau fibril FP: -3%

Results for CCCCCn1c(NC(=O)c2ccco2)c(S(=O)(=O)c2ccc(C)cc2)c2nc3ccccc3nc21 ?
Tau fluor cs: inconclusive; Tau ThT inhib: inconclusive; KDM4E inh: inconclusive; Lamin A splicing: inconclusive; CBFb-RUNX1 inh: 18%; Tau fibril FP: -9%

How did Cn1c2ccccc2c2c(C(=O)N3CCN(c4cccc(Cl)c4)CC3)cn(C3CCCCC3)c(=O)c21 do in these assays?
Tau fluor cs: -1%; Tau ThT inhib: -12%; Tau fibril FP: -3%

How did CCOC(=O)Nc1ccc2c(c1)Nc1ccccc1S2 do in these assays?
Tau fluor cs: 14µM*[quencher]; Tau ThT inhib: 7.9µM*; KDM4E inh: 6%; Lamin A splicing: inconclusive; CBFb-RUNX1 inh: -6%; Tau fibril FP: -13%

How did COC(=O)CCc1sc(NC2CCCCC2)nc1-c1ccc(OC)cc1 do in these assays?
Tau fluor cs: -16%; Tau ThT inhib: inconclusive; KDM4E inh: 4%; Lamin A splicing: 4%; CBFb-RUNX1 inh: 11%; Tau fibril FP: -4%

What do the screens show for `O=C(NNC(=O)c1cc(O)c(O)c(O)c1)NC1CCCCC1`?
Tau fluor cs: -12%; Tau ThT inhib: inconclusive; KDM4E inh: 7.1µM*; Lamin A splicing: 18%; CBFb-RUNX1 inh: -4%; Tau fibril FP: -9%

What do the screens show for `CC(C)C[C@H](N)CSSC[C@@H](N)CC(C)C`?
Tau fluor cs: -15%; Tau ThT inhib: 5µM*; KDM4E inh: -2%; Lamin A splicing: inconclusive; CBFb-RUNX1 inh: 4%; Tau fibril FP: inconclusive
